# Source: PMC7862700, “An all-to-all approach to the identification of sequence-specific readers for epigenetic DNA modifications on cytosine”
# What was measured:
# Assay in all cases: DAPPL (digital affinity profiling via proximity ligation, sequencing); 10 mM Tris-HCl pH 7.5, 50 mM NaCl, 1 mM DTT, 4% glycerol, room temperature, 30 min; GST-TFs on glutathione beads, 16-mer random dsDNA library, 0.1% formaldehyde crosslink after washing; high values mean tight binding
# [1] = molecular target: T1, FLI1 (Homo sapiens, UniProt Q01543 1-452); conditions: protein: recombinant; tags: N-terminal GST; dsDNA, one strand shown
# T1 sequence: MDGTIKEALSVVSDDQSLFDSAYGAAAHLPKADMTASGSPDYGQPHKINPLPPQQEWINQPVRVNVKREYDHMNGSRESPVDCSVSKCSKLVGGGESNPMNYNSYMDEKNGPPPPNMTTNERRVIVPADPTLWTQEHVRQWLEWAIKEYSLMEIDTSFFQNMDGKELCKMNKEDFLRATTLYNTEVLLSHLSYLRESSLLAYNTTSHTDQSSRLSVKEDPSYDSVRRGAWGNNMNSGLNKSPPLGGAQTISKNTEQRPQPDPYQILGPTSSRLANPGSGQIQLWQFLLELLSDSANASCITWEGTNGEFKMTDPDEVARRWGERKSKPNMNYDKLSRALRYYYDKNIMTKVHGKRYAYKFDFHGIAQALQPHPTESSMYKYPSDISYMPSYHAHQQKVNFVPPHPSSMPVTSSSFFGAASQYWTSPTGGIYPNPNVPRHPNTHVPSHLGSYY
# How it was run: (§1)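 Yeast served to express human transcription factors as GST fusions, which were then captured on glutathione beads and labelled with DNA barcodes. Pooled with a tag-only sample, they were incubated with 200 nmole of a 16-mer random double-stranded DNA library for 30 min at room temperature in Tris/NaCl/DTT/glycerol buffer, washed, crosslinked with 0.1% formaldehyde, ligated by proximity, amplified by PCR and sequenced. Dividing each hexamer's read frequency for a factor by its frequency for the tag-only sample gives the binding signal.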
# [2] = molecular target: T2, ELK1 (Homo sapiens, UniProt P19419 1-428); conditions: protein: recombinant; tags: N-terminal GST; dsDNA, one strand shown
# T2 sequence: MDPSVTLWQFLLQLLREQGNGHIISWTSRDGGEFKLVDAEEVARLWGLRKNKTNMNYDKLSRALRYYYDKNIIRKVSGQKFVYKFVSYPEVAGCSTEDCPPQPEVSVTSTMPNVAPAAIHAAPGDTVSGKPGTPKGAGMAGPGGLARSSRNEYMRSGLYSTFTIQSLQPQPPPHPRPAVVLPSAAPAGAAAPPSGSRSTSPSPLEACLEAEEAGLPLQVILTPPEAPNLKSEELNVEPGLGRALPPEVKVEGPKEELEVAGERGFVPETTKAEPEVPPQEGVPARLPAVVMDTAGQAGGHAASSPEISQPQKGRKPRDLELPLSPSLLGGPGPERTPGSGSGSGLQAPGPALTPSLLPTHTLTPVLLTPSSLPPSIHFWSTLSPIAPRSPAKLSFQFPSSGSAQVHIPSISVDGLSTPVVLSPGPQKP
# How it was run: as §1
# [3] = molecular target: T3, GABPA (Homo sapiens, UniProt Q06546 1-454); conditions: protein: recombinant; tags: N-terminal GST; dsDNA, one strand shown
# T3 sequence: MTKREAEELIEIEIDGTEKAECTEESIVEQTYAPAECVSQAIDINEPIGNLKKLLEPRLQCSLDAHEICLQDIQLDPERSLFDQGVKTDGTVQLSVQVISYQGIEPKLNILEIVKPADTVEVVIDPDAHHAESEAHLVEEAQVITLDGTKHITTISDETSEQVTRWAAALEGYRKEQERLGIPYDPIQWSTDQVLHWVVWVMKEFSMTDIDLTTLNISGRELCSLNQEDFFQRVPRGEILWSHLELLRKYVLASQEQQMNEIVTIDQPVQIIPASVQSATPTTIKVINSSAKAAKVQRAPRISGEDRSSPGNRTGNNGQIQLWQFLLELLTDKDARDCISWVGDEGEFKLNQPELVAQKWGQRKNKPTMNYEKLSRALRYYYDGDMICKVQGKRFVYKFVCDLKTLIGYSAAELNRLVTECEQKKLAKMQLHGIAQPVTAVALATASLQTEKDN
# How it was run: as §1
# [4] = molecular target: T4, ERG (Homo sapiens, UniProt P11308 1-479); conditions: protein: recombinant; tags: N-terminal GST; dsDNA, one strand shown
# T4 sequence: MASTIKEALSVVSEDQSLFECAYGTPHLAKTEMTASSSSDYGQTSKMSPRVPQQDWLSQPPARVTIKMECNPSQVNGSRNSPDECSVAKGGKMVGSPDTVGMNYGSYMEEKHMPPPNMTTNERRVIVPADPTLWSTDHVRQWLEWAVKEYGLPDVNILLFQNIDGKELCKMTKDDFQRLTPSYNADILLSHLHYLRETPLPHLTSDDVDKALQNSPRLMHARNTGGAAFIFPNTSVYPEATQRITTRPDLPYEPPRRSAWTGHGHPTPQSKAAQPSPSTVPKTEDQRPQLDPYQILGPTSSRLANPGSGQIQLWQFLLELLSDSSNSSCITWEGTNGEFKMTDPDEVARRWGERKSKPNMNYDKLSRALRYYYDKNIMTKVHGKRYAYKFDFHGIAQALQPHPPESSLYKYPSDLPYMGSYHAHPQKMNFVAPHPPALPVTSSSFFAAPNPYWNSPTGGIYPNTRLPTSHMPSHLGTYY
# How it was run: as §1
# [5] = molecular target: ELF1 (Homo sapiens, UniProt P32519 1-619); conditions: protein: recombinant; tags: N-terminal GST; dsDNA, one strand shown
# Chain of ELF1 (P32519 whole entry): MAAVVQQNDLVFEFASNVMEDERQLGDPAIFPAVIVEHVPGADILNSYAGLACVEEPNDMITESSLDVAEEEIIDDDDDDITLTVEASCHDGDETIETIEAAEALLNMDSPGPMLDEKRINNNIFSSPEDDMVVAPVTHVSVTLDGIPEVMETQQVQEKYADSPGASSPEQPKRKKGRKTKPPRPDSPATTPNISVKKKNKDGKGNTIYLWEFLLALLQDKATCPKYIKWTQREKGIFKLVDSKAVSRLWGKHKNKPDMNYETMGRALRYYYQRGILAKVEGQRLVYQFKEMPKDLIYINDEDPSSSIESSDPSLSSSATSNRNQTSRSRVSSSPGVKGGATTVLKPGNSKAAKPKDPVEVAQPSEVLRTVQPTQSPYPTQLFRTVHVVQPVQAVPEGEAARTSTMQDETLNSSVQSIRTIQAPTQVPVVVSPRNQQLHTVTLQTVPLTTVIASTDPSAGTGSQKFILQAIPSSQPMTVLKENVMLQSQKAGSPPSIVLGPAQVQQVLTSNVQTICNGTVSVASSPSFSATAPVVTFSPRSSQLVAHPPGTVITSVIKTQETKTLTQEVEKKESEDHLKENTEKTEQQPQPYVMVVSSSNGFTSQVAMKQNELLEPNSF
# How it was run: as §1
# [6] = molecular target: T5, EHF (Homo sapiens, UniProt Q9NZC4 1-300); conditions: protein: recombinant; tags: N-terminal GST; dsDNA, one strand shown
# T5 sequence: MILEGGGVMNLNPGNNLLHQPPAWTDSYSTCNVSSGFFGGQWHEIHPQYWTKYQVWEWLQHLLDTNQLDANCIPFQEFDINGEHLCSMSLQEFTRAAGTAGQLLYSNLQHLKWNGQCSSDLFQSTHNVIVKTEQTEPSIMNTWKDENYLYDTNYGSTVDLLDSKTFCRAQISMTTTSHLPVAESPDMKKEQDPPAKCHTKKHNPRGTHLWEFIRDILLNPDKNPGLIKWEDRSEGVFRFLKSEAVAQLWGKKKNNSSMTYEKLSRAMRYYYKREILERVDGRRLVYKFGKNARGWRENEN
# How it was run: as §1
# [7] = molecular target: SPI1 (Homo sapiens, UniProt P17947 1-270); conditions: protein: recombinant; tags: N-terminal GST; dsDNA, one strand shown
# How it was run: as §1
# [8] = molecular target: SPIB (Homo sapiens, UniProt Q01892 1-262); conditions: protein: recombinant; tags: N-terminal GST; dsDNA, one strand shown
# Chain of SPIB (Q01892 whole entry): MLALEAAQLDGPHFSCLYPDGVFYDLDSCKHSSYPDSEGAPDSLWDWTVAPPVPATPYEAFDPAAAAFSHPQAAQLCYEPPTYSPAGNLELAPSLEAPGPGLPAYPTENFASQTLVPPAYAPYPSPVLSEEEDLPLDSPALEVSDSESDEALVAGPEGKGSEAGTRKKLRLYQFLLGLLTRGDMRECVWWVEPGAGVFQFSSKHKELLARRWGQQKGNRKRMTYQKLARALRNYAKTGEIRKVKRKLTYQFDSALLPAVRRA
# How it was run: as §1
# [9] = molecular target: T6, ELK3 (Homo sapiens, UniProt P41970 1-407); conditions: protein: recombinant; tags: N-terminal GST; dsDNA, one strand shown
# T6 sequence: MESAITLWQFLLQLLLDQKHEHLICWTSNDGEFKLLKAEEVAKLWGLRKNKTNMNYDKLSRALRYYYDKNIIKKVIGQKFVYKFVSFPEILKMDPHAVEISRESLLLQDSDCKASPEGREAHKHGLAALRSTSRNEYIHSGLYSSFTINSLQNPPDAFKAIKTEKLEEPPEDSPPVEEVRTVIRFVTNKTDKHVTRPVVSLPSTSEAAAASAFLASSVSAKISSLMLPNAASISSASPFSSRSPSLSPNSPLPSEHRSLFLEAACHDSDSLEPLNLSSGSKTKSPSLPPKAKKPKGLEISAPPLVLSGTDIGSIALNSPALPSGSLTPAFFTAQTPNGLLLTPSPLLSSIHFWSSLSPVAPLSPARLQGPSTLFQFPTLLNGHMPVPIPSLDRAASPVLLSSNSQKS
# How it was run: as §1
# [10] = molecular target: T7, FEV (Homo sapiens, UniProt Q99581 1-238); conditions: protein: recombinant; tags: N-terminal GST; dsDNA, one strand shown
# T7 sequence: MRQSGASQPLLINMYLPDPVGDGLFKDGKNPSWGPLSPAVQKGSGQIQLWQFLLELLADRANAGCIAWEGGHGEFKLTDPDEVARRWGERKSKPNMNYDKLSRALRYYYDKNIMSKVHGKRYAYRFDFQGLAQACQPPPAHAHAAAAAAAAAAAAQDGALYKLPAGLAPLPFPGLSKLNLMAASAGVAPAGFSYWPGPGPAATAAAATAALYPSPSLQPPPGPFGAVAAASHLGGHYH
# How it was run: as §1
# [11] = molecular target: ETV5 (Homo sapiens, UniProt P41161 1-510); conditions: protein: recombinant; tags: N-terminal GST; dsDNA, one strand shown
# Chain of ETV5 (P41161 whole entry): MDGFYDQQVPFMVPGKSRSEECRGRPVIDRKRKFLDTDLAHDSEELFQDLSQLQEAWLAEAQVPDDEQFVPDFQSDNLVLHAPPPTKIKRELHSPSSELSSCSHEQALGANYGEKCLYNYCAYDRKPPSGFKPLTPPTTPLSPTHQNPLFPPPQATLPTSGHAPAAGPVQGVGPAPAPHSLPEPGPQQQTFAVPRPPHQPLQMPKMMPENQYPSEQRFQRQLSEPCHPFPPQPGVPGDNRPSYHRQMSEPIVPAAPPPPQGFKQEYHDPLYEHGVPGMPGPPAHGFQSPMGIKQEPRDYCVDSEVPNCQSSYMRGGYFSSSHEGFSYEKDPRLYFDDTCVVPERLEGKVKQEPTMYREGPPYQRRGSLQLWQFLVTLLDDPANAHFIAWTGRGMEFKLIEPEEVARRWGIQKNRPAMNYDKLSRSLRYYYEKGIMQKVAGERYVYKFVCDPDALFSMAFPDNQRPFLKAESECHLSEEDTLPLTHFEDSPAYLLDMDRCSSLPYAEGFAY
# How it was run: as §1
# [12] = molecular target: HSF1 (Homo sapiens, UniProt Q00613 1-529); conditions: protein: recombinant; tags: N-terminal GST; chain copies: 3; dsDNA, one strand shown
# Chain of HSF1 (Q00613 whole entry): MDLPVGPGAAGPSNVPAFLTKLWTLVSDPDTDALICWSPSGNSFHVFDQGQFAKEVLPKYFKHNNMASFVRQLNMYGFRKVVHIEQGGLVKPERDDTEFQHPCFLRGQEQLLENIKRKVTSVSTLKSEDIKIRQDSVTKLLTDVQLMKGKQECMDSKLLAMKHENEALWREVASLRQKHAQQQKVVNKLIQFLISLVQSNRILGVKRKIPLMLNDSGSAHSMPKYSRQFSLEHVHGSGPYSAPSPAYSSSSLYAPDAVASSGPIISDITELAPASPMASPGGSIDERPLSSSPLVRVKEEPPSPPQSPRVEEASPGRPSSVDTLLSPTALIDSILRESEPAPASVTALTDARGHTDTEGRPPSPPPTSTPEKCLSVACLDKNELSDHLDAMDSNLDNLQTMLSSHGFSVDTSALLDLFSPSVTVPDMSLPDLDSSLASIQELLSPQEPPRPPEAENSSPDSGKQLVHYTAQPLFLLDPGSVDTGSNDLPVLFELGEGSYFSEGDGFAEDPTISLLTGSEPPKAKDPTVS
# How it was run: as §1
# [13] = molecular target: T8, SPIC (Homo sapiens, UniProt Q8N5J4 1-248); conditions: protein: recombinant; tags: N-terminal GST; dsDNA, one strand shown
# T8 sequence: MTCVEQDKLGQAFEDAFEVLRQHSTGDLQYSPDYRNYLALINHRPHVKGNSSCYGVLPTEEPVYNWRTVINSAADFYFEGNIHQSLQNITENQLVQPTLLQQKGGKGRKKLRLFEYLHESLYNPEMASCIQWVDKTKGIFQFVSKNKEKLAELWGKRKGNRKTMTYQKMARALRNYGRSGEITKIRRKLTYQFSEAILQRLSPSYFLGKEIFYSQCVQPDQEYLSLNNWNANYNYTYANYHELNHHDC
# How it was run: as §1
# [14] = molecular target: ELF4 (Homo sapiens, UniProt Q99607 1-663); conditions: protein: recombinant; tags: N-terminal GST; dsDNA, one strand shown
# Chain of ELF4 (Q99607 whole entry): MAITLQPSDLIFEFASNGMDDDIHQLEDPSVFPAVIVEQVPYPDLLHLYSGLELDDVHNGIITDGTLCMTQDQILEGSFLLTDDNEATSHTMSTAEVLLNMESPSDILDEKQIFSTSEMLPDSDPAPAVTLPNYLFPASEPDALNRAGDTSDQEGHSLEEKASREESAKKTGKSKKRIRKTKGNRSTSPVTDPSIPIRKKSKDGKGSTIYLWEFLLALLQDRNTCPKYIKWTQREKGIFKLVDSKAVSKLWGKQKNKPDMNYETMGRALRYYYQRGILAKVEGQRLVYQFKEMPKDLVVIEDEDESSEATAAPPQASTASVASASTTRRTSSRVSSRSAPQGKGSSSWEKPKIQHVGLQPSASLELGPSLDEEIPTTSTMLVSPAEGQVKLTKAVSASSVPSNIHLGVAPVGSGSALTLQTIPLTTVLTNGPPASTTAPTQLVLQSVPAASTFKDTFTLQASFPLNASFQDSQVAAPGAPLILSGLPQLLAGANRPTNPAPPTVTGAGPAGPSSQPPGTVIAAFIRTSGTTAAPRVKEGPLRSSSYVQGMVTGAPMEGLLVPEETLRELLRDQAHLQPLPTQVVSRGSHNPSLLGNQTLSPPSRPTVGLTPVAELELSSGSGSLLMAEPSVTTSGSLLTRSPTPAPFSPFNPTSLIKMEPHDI
# How it was run: as §1
# [15] = molecular target: T9, ELK4 (Homo sapiens, UniProt P28324-2 1-405); conditions: protein: recombinant; tags: N-terminal GST; dsDNA, one strand shown
# T9 sequence: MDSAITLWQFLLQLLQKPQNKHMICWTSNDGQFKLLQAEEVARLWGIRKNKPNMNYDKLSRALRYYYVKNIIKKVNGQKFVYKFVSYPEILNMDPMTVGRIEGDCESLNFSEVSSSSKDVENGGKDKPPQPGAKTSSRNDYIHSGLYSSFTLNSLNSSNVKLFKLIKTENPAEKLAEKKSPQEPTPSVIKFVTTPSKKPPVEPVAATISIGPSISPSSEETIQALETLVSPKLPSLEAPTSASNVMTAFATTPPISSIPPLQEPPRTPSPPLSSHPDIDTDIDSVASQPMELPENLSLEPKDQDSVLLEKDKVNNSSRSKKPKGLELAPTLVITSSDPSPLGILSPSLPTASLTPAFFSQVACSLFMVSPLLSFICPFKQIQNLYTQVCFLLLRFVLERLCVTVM
# How it was run: as §1
# [16] = molecular target: T10, ETV2 (Homo sapiens, UniProt O00321 1-342); conditions: protein: recombinant; tags: N-terminal GST; dsDNA, one strand shown
# T10 sequence: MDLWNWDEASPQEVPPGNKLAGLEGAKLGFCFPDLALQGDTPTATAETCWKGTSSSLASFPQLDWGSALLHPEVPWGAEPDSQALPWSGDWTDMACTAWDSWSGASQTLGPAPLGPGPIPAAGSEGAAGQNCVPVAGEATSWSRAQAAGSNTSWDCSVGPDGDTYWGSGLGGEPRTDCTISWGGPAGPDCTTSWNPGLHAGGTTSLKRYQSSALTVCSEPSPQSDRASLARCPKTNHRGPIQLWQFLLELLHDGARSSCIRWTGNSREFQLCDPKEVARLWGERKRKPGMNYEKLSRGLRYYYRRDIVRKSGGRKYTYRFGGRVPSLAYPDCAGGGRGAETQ
# How it was run: as §1
# [17] = molecular target: T11, ELF3 (Homo sapiens, UniProt P78545 1-371); conditions: protein: recombinant; tags: N-terminal GST; dsDNA, one strand shown
# T11 sequence: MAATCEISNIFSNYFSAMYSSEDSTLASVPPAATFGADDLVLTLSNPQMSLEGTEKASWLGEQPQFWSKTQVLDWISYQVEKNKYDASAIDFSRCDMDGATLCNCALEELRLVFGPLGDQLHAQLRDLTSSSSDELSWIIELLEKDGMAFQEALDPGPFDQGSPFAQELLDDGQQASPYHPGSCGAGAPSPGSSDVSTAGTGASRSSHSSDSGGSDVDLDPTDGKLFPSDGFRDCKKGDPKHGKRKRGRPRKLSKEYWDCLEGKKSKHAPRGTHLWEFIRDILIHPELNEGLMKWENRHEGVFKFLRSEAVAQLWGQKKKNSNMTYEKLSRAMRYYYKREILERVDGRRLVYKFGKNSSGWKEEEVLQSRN
# How it was run: as §1
# [18] = molecular target: CRX (Homo sapiens, UniProt O43186 1-299); conditions: protein: recombinant; tags: N-terminal GST; dsDNA, one strand shown
# Chain of CRX (O43186 whole entry): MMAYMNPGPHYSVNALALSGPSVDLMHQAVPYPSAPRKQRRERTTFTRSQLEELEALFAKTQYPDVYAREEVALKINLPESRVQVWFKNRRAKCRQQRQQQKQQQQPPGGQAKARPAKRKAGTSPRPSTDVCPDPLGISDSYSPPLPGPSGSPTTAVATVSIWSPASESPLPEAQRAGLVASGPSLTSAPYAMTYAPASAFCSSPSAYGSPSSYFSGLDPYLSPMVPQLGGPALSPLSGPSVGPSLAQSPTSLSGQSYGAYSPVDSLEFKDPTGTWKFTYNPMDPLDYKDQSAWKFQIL
# How it was run: as §1
# [19] = molecular target: ETV1 (Homo sapiens, UniProt P50549 1-477); conditions: protein: recombinant; tags: N-terminal GST; dsDNA, one strand shown
# Chain of ETV1 (P50549 whole entry): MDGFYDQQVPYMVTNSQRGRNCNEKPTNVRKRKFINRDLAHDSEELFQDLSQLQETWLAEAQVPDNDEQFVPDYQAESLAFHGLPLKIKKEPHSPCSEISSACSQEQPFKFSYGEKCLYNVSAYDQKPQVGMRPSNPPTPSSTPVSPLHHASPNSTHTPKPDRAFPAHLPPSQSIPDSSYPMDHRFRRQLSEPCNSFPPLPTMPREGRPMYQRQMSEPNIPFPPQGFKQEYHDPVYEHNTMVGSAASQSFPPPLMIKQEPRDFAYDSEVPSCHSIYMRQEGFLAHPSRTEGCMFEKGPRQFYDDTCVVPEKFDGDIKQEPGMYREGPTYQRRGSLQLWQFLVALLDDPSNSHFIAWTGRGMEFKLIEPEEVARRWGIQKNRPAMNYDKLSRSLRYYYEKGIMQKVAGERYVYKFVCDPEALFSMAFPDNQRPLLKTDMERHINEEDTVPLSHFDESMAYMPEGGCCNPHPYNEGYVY
# How it was run: as §1
sequence,measurement,setting,value
TTTTTC,binding signal,[1],"1.21 fold enrichment (6-mer frequency, TF over GST control)"
same,binding signal,[2],"1.15 fold enrichment (6-mer frequency, TF over GST control)"
same,binding signal,[3],"1.32 fold enrichment (6-mer frequency, TF over GST control)"
same,binding signal,[4],"1.14 fold enrichment (6-mer frequency, TF over GST control)"
same,binding signal,[5],"1.22 fold enrichment (6-mer frequency, TF over GST control)"
same,binding signal,[6],"1.23 fold enrichment (6-mer frequency, TF over GST control)"
same,binding signal,[7],"1.33 fold enrichment (6-mer frequency, TF over GST control)"
same,binding signal,[8],"1.14 fold enrichment (6-mer frequency, TF over GST control)"
same,binding signal,[9],"1.39 fold enrichment (6-mer frequency, TF over GST control)"
same,binding signal,[10],"1.19 fold enrichment (6-mer frequency, TF over GST control)"
same,binding signal,[11],"1.27 fold enrichment (6-mer frequency, TF over GST control)"
same,binding signal,[12],"1.44 fold enrichment (6-mer frequency, TF over GST control)"
same,binding signal,[13],"1.11 fold enrichment (6-mer frequency, TF over GST control)"
same,binding signal,[14],"1.32 fold enrichment (6-mer frequency, TF over GST control)"
same,binding signal,[15],"1.16 fold enrichment (6-mer frequency, TF over GST control)"
same,binding signal,[16],"1.24 fold enrichment (6-mer frequency, TF over GST control)"
same,binding signal,[17],"1.26 fold enrichment (6-mer frequency, TF over GST control)"
same,binding signal,[18],"1.09 fold enrichment (6-mer frequency, TF over GST control)"
same,binding signal,[19],"1.21 fold enrichment (6-mer frequency, TF over GST control)"
